High-throughput results as filed in PubChem.
FXN GAA850 act: FXN promoter activators, primary screen, cell-based, luciferase luminescence, HEK293 lucGAA850; activation, % at 6 µM; HEK293 lucGAA850 FXN promoter luciferase reporter, 24 h; percent of 10 µM SAHA response; 0.56% of 360,000 active;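 active = activation above the average of all compounds screened plus 3 SD, cutoff fixed separately per campaign, cut at about 7.5% in these data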;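 also: 0% = DMSO wells and 100% = 10 µM SAHA wells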
HSF1 activator: HSF-1 activators, primary screen, NIH3T3-HGL cells, MG132 stress, luminescence, single point | NIH3T3-HGL HSF-1 luciferase reporter, 8 h; 100% = twice DMSO control signal | activation, % at 9 µM | 1.7% of 300,000 active | AID 504408, 2011;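 active = mean replicate activation of at least 50% with a set share of replicates each reaching 50%; inconclusive = only one of those two conditions met; inactive = mean below 50% and too few replicates reaching it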;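 also: 0% = median of the neutral control wells and 100% = twice that signal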
HSF1 inh: HSF1 inhibitors in luciferase reporter cells, primary screen, cell-based, NIH3T3, luminescence | NIH3T3-HGL HSE-luciferase, MG132-induced, luminescence 8 h; hits give low values | activity change, negative = inhibition, % at 7.5 µM (by protocol) | 0.77% of 300,000 active | AID 2098, 2009;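 active = more than half of replicate wells show activity change below -50%, luminescence cut by over half; inconclusive = some wells, but at most half, below -50%; inactive = no replicate well below -50%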;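 also: luciferase reports HSF-1 transcriptional activity via heat shock element; 0% = median of DMSO wells and -100% = zero luminescence signal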
HSP90 refold inh: HSP90 inhibitors, primary screen, cell lysate, luminescence. Rabbit reticulocyte lysate, luciferase refolding luminescence, 3 h. inhibition, % at 5.6 µM. 0.91% of 290,000 active. AID 1789, 2009;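 active = inhibition above the screen-wide mean plus 3 SD, computed separately per campaign, cut at about 16% in these data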;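 also: 0% = DMSO wells and 100% = 60 µM geldanamycin wells; inhibitors lower the luminescence because luciferase stays unfolded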
AHR act: AHR activators, primary screen, cell-based, luminescence, luciferase reporter, human; Aryl hydrocarbon receptor (Homo sapiens), P35869; AHR-responsive luciferase reporter cells; activation, % at 5 µM; 2.5% of 320,000 active; in the data active = activation above about 47%;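 also: 0% = vehicle wells and 100% = reference agonist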
Target sequence (P35869 whole entry, looked up): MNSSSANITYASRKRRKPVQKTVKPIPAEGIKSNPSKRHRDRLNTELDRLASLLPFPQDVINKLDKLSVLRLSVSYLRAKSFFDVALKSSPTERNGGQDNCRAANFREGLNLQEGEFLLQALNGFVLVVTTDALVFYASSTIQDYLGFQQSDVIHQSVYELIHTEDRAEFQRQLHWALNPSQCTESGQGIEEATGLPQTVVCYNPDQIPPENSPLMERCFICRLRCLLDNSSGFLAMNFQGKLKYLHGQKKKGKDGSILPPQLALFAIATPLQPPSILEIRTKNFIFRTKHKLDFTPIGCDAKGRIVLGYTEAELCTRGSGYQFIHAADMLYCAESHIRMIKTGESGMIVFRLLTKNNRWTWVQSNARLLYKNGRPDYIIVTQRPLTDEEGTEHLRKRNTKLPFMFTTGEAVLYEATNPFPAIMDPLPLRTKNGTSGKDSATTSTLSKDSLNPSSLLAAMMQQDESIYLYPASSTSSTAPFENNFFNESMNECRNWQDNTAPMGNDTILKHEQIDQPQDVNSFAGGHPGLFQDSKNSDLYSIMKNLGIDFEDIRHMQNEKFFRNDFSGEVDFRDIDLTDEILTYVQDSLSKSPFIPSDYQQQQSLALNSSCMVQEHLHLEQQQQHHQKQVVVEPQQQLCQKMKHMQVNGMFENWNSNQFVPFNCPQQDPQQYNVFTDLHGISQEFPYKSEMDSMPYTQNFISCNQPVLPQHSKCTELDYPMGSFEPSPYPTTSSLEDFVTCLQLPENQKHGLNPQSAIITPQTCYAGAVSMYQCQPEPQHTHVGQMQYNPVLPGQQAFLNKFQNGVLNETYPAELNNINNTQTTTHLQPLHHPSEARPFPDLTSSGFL
NR0B1 inh: DAX1 (NR0B1) inhibitors, primary screen, cell-based, HEK293, Gal4-DAX1, luciferase luminescence; Nuclear receptor subfamily 0 group B member 1 (Homo sapiens), P51843; AID 504766, 2011; HEK293 Gal4-DAX1 luciferase reporter; inhibition, % at 6.75 µM; 0.99% of 340,000 active;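 active = inhibition above the mean over all tested compounds plus 3 SD, cut at about 4.2% in these data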;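 also: 0% = DAX1-transfected cells with DMSO and 100% = empty-vector control cells with DMSO; inhibition shows as a rise in luminescence from relieved DAX1 repression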
The depositor's hits bear a star; ? = inconclusive; . = no result given. Most compounds without a hit are left out; they make up all but 5.9% or so of the library.

SMILES	FXN GAA850 act	HSF1 activator	HSF1 inh	HSP90 refold inh	AHR act	NR0B1 inh
CN(CC(=O)NCCN1CCN(c2ccccc2)CC1)S(=O)(=O)c1ccc2c(c1)CCC(=O)N2	0	15	5	5	-2	2
CC(C)(C)n1cnc2cc(NCc3ccc(Br)cc3)ccc21	6	31	1	2	13	4.2*
O=C(NCCNc1ccc(Cl)cc1[N+](=O)[O-])c1ccccc1F	4	51*	37	-2	0	0
O=C(Nc1cccc(F)c1)c1ccc2c(c1)OCO2	5	45	24	2	56*	3
C=CCNC(=O)/C(C#N)=C/c1ccccc1[N+](=O)[O-]	0	7	0	1	3	-1
COc1cccc(CC2(CO)CCN(S(=O)(=O)c3ccc(OC)cc3OC)CC2)c1	-1	-67	-56*	-4	1	-1
COc1cccc(C(=O)CC(=O)C(=O)Nc2cc(OC)c(OC)c(OC)c2)c1	.	-62	-58*	3	3	.
O=c1c(Cl)c(Cl)cnn1Cc1ccc(F)cc1	4	29	24	5	2	0
O=C(O)/C=C/C(=O)Nc1ccc(Cl)cc1C(=O)c1ccccc1	0	-2	-3	-2	0	-1
Cc1ccc(C(=O)NC(=C(Cl)Cl)S(=O)(=O)c2ccccc2)cc1	4	113*	52	1	-1	-2
COc1cc(Br)cc(/C=C/c2ccc3cccc(O)c3n2)c1OC	-1	10	-3	7	43	0
Cc1cc(C)cc(NC(=O)C(c2ccccc2)N2CCN(CC(=O)NC3CC3)CC2)c1 (stereo unspecified)	1	.	.	.	16	2
O=C(c1[nH]nc2c1CCc1ccccc1-2)N1CCN(Cc2ccc3c(c2)OCO3)CC1	0	17	-6	-2	1	-2
Cc1cccc(NC(=O)/C=C/c2ccc([N+](=O)[O-])s2)c1	-12	-38	-47	1	29	-2
CC(=O)c1ccc(NC(=O)CSc2nnc(Cn3c(=O)sc4ccccc43)n2C)cc1	1	.	.	-7	9	4.8*
COC(=O)c1cc(=O)n(-c2ccc(F)cc2)c(=Nc2ccc(F)cc2)s1	0	57*	48	-1	5	2
COc1ccccc1S(=O)(=O)Cc1ccc(C(=O)NC2CC2)o1	1	23	4	8	4	0
O=C(NC(=S)N1CCc2ccccc21)c1ccc(Br)o1	6	52*	37	0	10	1
C=CCOc1ccc(/C=C2\SC(=S)N(NS(=O)(=O)c3ccc(C)cc3)C2=O)cc1	1	8	-2	-1	0	0
O=C(O)Cn1c(SCCOc2ccc(Cl)cc2)nc2ccccc21	1	63*	27	1	.	0
Cc1cc2c(cc(C(=O)OC(C)C(=O)NCc3ccc(F)cc3)n2C)o1 (stereo unspecified)	2	.	.	.	.	0
Cc1cc(=O)[nH]c(SCc2cccc3cccnc23)n1	1	.	.	-2	12	5.2*
CCC(CO)NCC#Cc1ccccc1 (stereo unspecified)	1	62*	32	1	2	2
Cc1ccc(C2=NNC(C(O)C(O)C(O)C(C)O)S2)cc1 (stereo unspecified)	5	75*	38	0	9	1
COc1ccc2sc(-c3ccccc3OC)c(C#CCCO)c2c1	0	.	.	.	74*	-1
SMILES	FXN GAA850 act	HSF1 activator	HSF1 inh	HSP90 refold inh	AHR act	NR0B1 inh
O=C(CSc1c2c(nc3cc(Cl)ccc13)CCCC2)NCCCN1CCOCC1	4	189*	141	0	2	0
C/C(=N\NC(=O)c1ccn(C)n1)c1ccc(NC(=O)C2CCCC2)cc1	3	32	9	-1	14	6.6*
COc1cccc(CNC2CCCCCCC2)c1OC	0	3	-3	0	-1	2
Cc1cc(=O)c2ccccc2n1Cc1ccccc1	0	4	-6	-4	57*	-1
COc1ccc(Cc2nc(-c3cccs3)no2)cc1	3	34	25	1	10	0
O=C(CCNC(=O)C1CCN(S(=O)(=O)c2ccccc2)CC1)NCc1ccc(Cl)c(Cl)c1	-1	29	4	-2	1	-1
COc1ccc(OCC(=O)Nc2nc3ccc(NC(C)=O)cc3s2)cc1	0	0	-3	-1	24	1
O=C1c2nccnc2C(=O)N1Cc1ccccc1	-2	-1	-1	.	.	0
CC(C)C(=O)Nc1cccc(-c2csc(-c3ccccc3)n2)c1	4	47	35	-8	68*	-1
COc1cc(CCCN2CCNC[C@@H]2Cc2ccc(O)cc2)cc(OC)c1OC	3	-66	-55*	.	1	0
Cc1c(NC(=O)CSCc2ccco2)c(=O)n(-c2ccccc2)n1C	-1	10	0	0	1	0
Cc1ccccc1CSc1nc(-c2ccccc2)cc(=O)[nH]1	-1	-11	4	2	31	-1
CCCOC1CCCN(C(=O)c2cc(COc3c(F)cccc3F)on2)C1 (stereo unspecified)	5	58*	42	-3	12	1
O=C(NC(=S)N1CCOCC1)c1ccc(F)cc1	-1	1	-2	-2	0	0
Cc1sc2nc(CSc3cccc(C(F)(F)F)c3)[nH]c(=O)c2c1C	4	82*	33	-6	40	-1
NCCCCCc1nnc(SCC(=O)c2ccc(Cl)cc2)o1	2	58*	30	1	3	-1
COc1ccc(C(CNC(=O)c2oc3ccccc3c2C)N2CCCC2)cc1 (stereo unspecified)	0	.	.	.	47*	2
COc1ccc(NC(=O)C[C@H]2C(=O)N(c3ccc(Br)cc3)C[C@@H]2c2ccc(OC)cc2)cc1	0	.	.	.	.	1
O=C(Nc1nc2ccc(Br)cc2s1)c1ccco1	1	47	14	3	12	1
O=C(OCC(=O)c1cccs1)c1ccccc1	2	42	18	-3	-5	0
CCn1c(-c2cccn(Cc3ccc(Cl)cc3Cl)c2=O)n[nH]c1=S	3	15	8	-2	0	-1
CCn1cc(Br)c(C(=O)NN)n1	3	22	3	-1	50*	2
O=C1C2CCc3ccccc3C2N1c1ccccc1 (stereo unspecified)	1	.	.	.	-1	1
